Drawing on PubChem BioAssay (NCI), this text covers growth inhibition for 39 compounds.

This is part of a sample that, as a whole, favours compounds with a hit. Of some 79,000 tested, about 15% had one in any assay. Activity calls are given as the source filed them. No stated cut-off is given here; in the data, active means growth inhibition above about 70%; inactive means the rest.

A short description of one assay: NCI Yeast Anticancer Drug Screen. Data for the rad14 strain (AID 159).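 Further: 0% = growth of vehicle-treated control cultures.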 The settings on record: S. cerevisiae rad14 strain growth inhibition; at 11.0 µM; hits give high values. In a few lines: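 Test compounds were applied to a repair-deficient yeast strain. Its growth was then compared with that of cultures given vehicle alone, and inhibition was expressed relative to those controls.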
With `CCCN(CCC)CC(O)c1cc(-c2ccc(Cl)cc2)nc2c(C)c(Cl)ccc12` (stereo unspecified), the growth inhibition is 99% (active).

As to `O=C(Nc1ccccc1)OCCc1ccc(Cl)c(Cl)c1`, the growth inhibition was 15% (inactive).

`CC(O)C(O)C(O)C(/C=N\Nc1ccccc1)=N/Nc1ccccc1` (stereo unspecified): the growth inhibition is 4% (inactive).

With `C#CCCCc1ccccc1`, the growth inhibition is -31% (inactive).

Turning to `CC(=O)Cc1ccc[cH-]1.[Fe+2].c1cc[cH-]c1`, the growth inhibition was 13% (inactive).

In the case of `Cc1cc(I)ccc1N`, the growth inhibition was -1% (inactive).

Consider `FC(F)(F)c1cc(NC(=S)N2c3ccccc3-n3cccc3C2c2cccnc2)cc(C(F)(F)F)c1` (stereo unspecified), for which the growth inhibition is -1% (inactive).

Turning to `CC(C)(CN1CCCCC1)C(=O)CC(SCCS(=O)(=O)O)c1ccc(Br)cc1` (stereo unspecified), the growth inhibition was 42% (inactive).

On to `C[Si](C)(C)CNC(=O)OCc1ccccc1`, for which the growth inhibition was 0% (inactive).

Consider `CC(C(=O)N1C(=O)N(C(=O)[C@H](C)C(O)c2ccccc2)[C@H](c2ccccc2)[C@H]1c1ccccc1)[C@@H](O)c1ccccc1` (stereo partly specified), for which the growth inhibition is 1% (inactive).

For `Oc1cccc2c(Cl)ccnc12`, the growth inhibition is 99% (active).

As to `O=C1C=CC(=C(c2ccccc2)c2ccccc2)c2ccccc21`, the growth inhibition was -2% (inactive).

As for `S=C(S)NN1CCOCC1`, the growth inhibition was 34% (inactive).

The assay is the same for the next values; noted with them: S. cerevisiae rad14 strain growth inhibition; at 33.0 µM; hits give high values.
Take `C/C(=N\NC(=S)SCc1ccccc1)c1ccccn1`: the growth inhibition is 94% (active).

For the compound `CC[C@@]1(O)C(=O)OCc2c1cc1n(c2=O)Cc2cc3c(N)cccc3nc2-1`, the growth inhibition was -24% (inactive).

As for `CN(C)c1ccc(Sc2ccc3nc(N)nc(N)c3c2)cc1`, the growth inhibition was -14% (inactive).

With `CC(=O)OCCOCNC(=S)N/N=C(\C)c1cnccn1`, the growth inhibition was 46% (inactive).

Turning to `COc1ccc(C2c3cc4c(cc3OC(C)(O)C2C)OCO4)c(OC)c1` (stereo unspecified), the growth inhibition was 1% (inactive).

`COc1cc(C2SCC(=O)N2c2ccc(-c3ccc(-n4c(-c5ccccc5)nc5ccccc5c4=O)cc3)cc2)cc(OC)c1OC` (stereo unspecified): the growth inhibition is 6% (inactive).

`COc1ccc(Br)c(C(=O)Sc2nnnn2-c2cccc(Cl)c2)c1`: the growth inhibition is -16% (inactive).

In the case of `O=C(NNc1ccnc2cc(Cl)ccc12)/C(=C\c1ccccc1Cl)NC(=O)c1ccccc1`, the growth inhibition was 3% (inactive).

`CSC(=S)Nc1cccc(C)n1`: the growth inhibition was 2% (inactive).

`O=C(/C=C\c1ccc(Cl)cc1Cl)c1cccs1`: the growth inhibition is 9% (inactive).

`COc1ccc(-c2cn(-c3ccc(I)cc3)c3ncnc(N)c23)cc1`: the growth inhibition is -8% (inactive).

For `CN(C)c1ccc(C(C#N)=C(C#N)C#N)cc1`, the growth inhibition is 11% (inactive).

As to `COc1cc(/C=C2\CCc3ccccc3C2=O)cc(OC)c1OC`, the growth inhibition was -28% (inactive).

With `CC(C)/C(Cl)=N\OC(=O)Nc1cccc(Cl)c1`, the growth inhibition is 4% (inactive).

Consider `CC1(C)[C@@H]2CC[C@]1(C)[C@H](OC(=O)CSC#N)C2`, for which the growth inhibition is 43% (inactive).

Take `NNC(=O)CCc1ccc2ccc3ccccc3c2c1`: the growth inhibition was -4% (inactive).

Consider `COc1ccc(/C(C)=N/OC(=O)c2c(-c3ccccc3Cl)noc2C)cc1CN1CCOCC1`, for which the growth inhibition was 45% (inactive).

As to `C=CC(C)(O)CCC1C(=C)C(O)CC2C(C)(C)CCCC12C` (stereo unspecified), the growth inhibition is 40% (inactive).

As to `S=C(Nc1ccc(Cl)c(Cl)c1)SCc1ccc2c(c1)OCO2`, the growth inhibition is 99% (active).

In the case of `COc1cc(C2C3=C(COC3=O)Oc3cc4c(cc32)OCO4)ccc1O` (stereo unspecified), the growth inhibition is -8% (inactive).

For `S=C(Nc1ccc(Cl)cc1)SC1CCCCC1`, the growth inhibition is 97% (active).

On to `Nc1nc(-c2cccnc2)cc(-c2cc(-c3cccnc3)nc(N)n2)n1`, for which the growth inhibition is 0% (inactive).

As for `COC1=CC(=O)C2C(C1=O)C(c1ccc(Cl)cc1)[C@@H]2C` (stereo partly specified), the growth inhibition is 99% (active).

For `c1ccc(-c2nc3cccnc3s2)cc1`, the growth inhibition was 1% (inactive).

On to `O=[N+]([O-])c1cc(CCl)ccc1CCl`, for which the growth inhibition was 95% (active).

Take `COc1ccc(/C=C2\SC(=S)N(/C=C/c3nc4ccccc4[nH]c3=O)C2=O)cc1OC`: the growth inhibition is 64% (inactive).

For the compound `CCCN(CCC)CC(O)c1cc(-c2ccc(Cl)cc2)nc2c(C)c(Cl)ccc12` (stereo unspecified), the growth inhibition is 98% (active).

In the case of `O=C(Nc1ccccc1)OCCc1ccc(Cl)c(Cl)c1`, the growth inhibition is 31% (inactive).

As to `CC(O)C(O)C(O)C(/C=N\Nc1ccccc1)=N/Nc1ccccc1` (stereo unspecified), the growth inhibition is 21% (inactive).

As to `C#CCCCc1ccccc1`, the growth inhibition is -17% (inactive).

For the compound `CC(=O)Cc1ccc[cH-]1.[Fe+2].c1cc[cH-]c1`, the growth inhibition is 34% (inactive).

In the case of `Cc1cc(I)ccc1N`, the growth inhibition is 93% (active).

On to `FC(F)(F)c1cc(NC(=S)N2c3ccccc3-n3cccc3C2c2cccnc2)cc(C(F)(F)F)c1` (stereo unspecified), for which the growth inhibition was -3% (inactive).

As for `CC(C)(CN1CCCCC1)C(=O)CC(SCCS(=O)(=O)O)c1ccc(Br)cc1` (stereo unspecified), the growth inhibition is 39% (inactive).

`C[Si](C)(C)CNC(=O)OCc1ccccc1`: the growth inhibition is 0% (inactive).

Take `CC(C(=O)N1C(=O)N(C(=O)[C@H](C)C(O)c2ccccc2)[C@H](c2ccccc2)[C@H]1c1ccccc1)[C@@H](O)c1ccccc1` (stereo partly specified): the growth inhibition is 15% (inactive).

For the compound `Oc1cccc2c(Cl)ccnc12`, the growth inhibition is 96% (active).

As for `O=C1C=CC(=C(c2ccccc2)c2ccccc2)c2ccccc21`, the growth inhibition was 1% (inactive).

With `S=C(S)NN1CCOCC1`, the growth inhibition was 42% (inactive).

Staying with this assay, now noted: S. cerevisiae rad14 strain growth inhibition; at 100.0 µM; hits give high values.
Consider `C/C(=N\NC(=S)SCc1ccccc1)c1ccccn1`, for which the growth inhibition was 92% (active).

As for `CC[C@@]1(O)C(=O)OCc2c1cc1n(c2=O)Cc2cc3c(N)cccc3nc2-1`, the growth inhibition is -33% (inactive).

Turning to `CN(C)c1ccc(Sc2ccc3nc(N)nc(N)c3c2)cc1`, the growth inhibition is 5% (inactive).

On to `CC(=O)OCCOCNC(=S)N/N=C(\C)c1cnccn1`, for which the growth inhibition is 84% (active).

`COc1ccc(C2c3cc4c(cc3OC(C)(O)C2C)OCO4)c(OC)c1` (stereo unspecified): the growth inhibition was 98% (active).

`COc1cc(C2SCC(=O)N2c2ccc(-c3ccc(-n4c(-c5ccccc5)nc5ccccc5c4=O)cc3)cc2)cc(OC)c1OC` (stereo unspecified): the growth inhibition was 4% (inactive).

As for `COc1ccc(Br)c(C(=O)Sc2nnnn2-c2cccc(Cl)c2)c1`, the growth inhibition was 89% (active).

Consider `O=C(NNc1ccnc2cc(Cl)ccc12)/C(=C\c1ccccc1Cl)NC(=O)c1ccccc1`, for which the growth inhibition is 0% (inactive).

As to `CSC(=S)Nc1cccc(C)n1`, the growth inhibition is 50% (inactive).

For `O=C(/C=C\c1ccc(Cl)cc1Cl)c1cccs1`, the growth inhibition is 7% (inactive).

With `COc1ccc(-c2cn(-c3ccc(I)cc3)c3ncnc(N)c23)cc1`, the growth inhibition was -1% (inactive).

For the compound `CN(C)c1ccc(C(C#N)=C(C#N)C#N)cc1`, the growth inhibition is 33% (inactive).

As for `COc1cc(/C=C2\CCc3ccccc3C2=O)cc(OC)c1OC`, the growth inhibition is 48% (inactive).

Regarding `CC(C)/C(Cl)=N\OC(=O)Nc1cccc(Cl)c1`, the growth inhibition was 6% (inactive).

As for `CC1(C)[C@@H]2CC[C@]1(C)[C@H](OC(=O)CSC#N)C2`, the growth inhibition was 97% (active).

Turning to `NNC(=O)CCc1ccc2ccc3ccccc3c2c1`, the growth inhibition was 40% (inactive).

In the case of `COc1ccc(/C(C)=N/OC(=O)c2c(-c3ccccc3Cl)noc2C)cc1CN1CCOCC1`, the growth inhibition was 91% (active).

For `C=CC(C)(O)CCC1C(=C)C(O)CC2C(C)(C)CCCC12C` (stereo unspecified), the growth inhibition is 80% (active).

As for `S=C(Nc1ccc(Cl)c(Cl)c1)SCc1ccc2c(c1)OCO2`, the growth inhibition is 96% (active).

With `COc1cc(C2C3=C(COC3=O)Oc3cc4c(cc32)OCO4)ccc1O` (stereo unspecified), the growth inhibition is -20% (inactive).

With `S=C(Nc1ccc(Cl)cc1)SC1CCCCC1`, the growth inhibition is 97% (active).

In the case of `Nc1nc(-c2cccnc2)cc(-c2cc(-c3cccnc3)nc(N)n2)n1`, the growth inhibition was -1% (inactive).

As to `COC1=CC(=O)C2C(C1=O)C(c1ccc(Cl)cc1)[C@@H]2C` (stereo partly specified), the growth inhibition is 99% (active).

As for `c1ccc(-c2nc3cccnc3s2)cc1`, the growth inhibition was 5% (inactive).

As for `O=[N+]([O-])c1cc(CCl)ccc1CCl`, the growth inhibition was 97% (active).

`COc1ccc(/C=C2\SC(=S)N(/C=C/c3nc4ccccc4[nH]c3=O)C2=O)cc1OC`: the growth inhibition was 90% (active).

For the compound `CCCN(CCC)CC(O)c1cc(-c2ccc(Cl)cc2)nc2c(C)c(Cl)ccc12` (stereo unspecified), the growth inhibition was 97% (active).

For the compound `O=C(Nc1ccccc1)OCCc1ccc(Cl)c(Cl)c1`, the growth inhibition was 53% (inactive).

For `CC(O)C(O)C(O)C(/C=N\Nc1ccccc1)=N/Nc1ccccc1` (stereo unspecified), the growth inhibition is 99% (active).

As for `C#CCCCc1ccccc1`, the growth inhibition is 94% (active).

`CC(=O)Cc1ccc[cH-]1.[Fe+2].c1cc[cH-]c1`: the growth inhibition is 49% (inactive).

`Cc1cc(I)ccc1N`: the growth inhibition is 92% (active).

As to `FC(F)(F)c1cc(NC(=S)N2c3ccccc3-n3cccc3C2c2cccnc2)cc(C(F)(F)F)c1` (stereo unspecified), the growth inhibition is -5% (inactive).

`CC(C)(CN1CCCCC1)C(=O)CC(SCCS(=O)(=O)O)c1ccc(Br)cc1` (stereo unspecified): the growth inhibition was 51% (inactive).

Consider `C[Si](C)(C)CNC(=O)OCc1ccccc1`, for which the growth inhibition is 6% (inactive).

With `CC(C(=O)N1C(=O)N(C(=O)[C@H](C)C(O)c2ccccc2)[C@H](c2ccccc2)[C@H]1c1ccccc1)[C@@H](O)c1ccccc1` (stereo partly specified), the growth inhibition is 36% (inactive).

For the compound `Oc1cccc2c(Cl)ccnc12`, the growth inhibition is 98% (active).

For the compound `O=C1C=CC(=C(c2ccccc2)c2ccccc2)c2ccccc21`, the growth inhibition is -2% (inactive).

`S=C(S)NN1CCOCC1`: the growth inhibition is 52% (inactive).
